Only some compounds are listed: those with a hit (about 2.1% of all), similar ones and a draw of the others.
Mot1-301 SUMO = SUMOylation pathway inhibition by Mot1-301 growth rescue; S. cerevisiae Mot1-301 growth rescue, ATP luminescence, 38.5C; percent above DMSO median, 100 means doubled; actives 1% (n = 320,000); growth rescue, % at 18.8 µM;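 active means every valid replicate shows activation above 250% relative to neutral control wells; inactive means the rest, any valid replicate at or below 250%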
IDE act = activators of human insulin-degrading enzyme in cells; P14735; activation, % at 5.96 µM; HEK cells, FAbeta-B cleavage, fluorescence polarization; 0% vehicle, 100% cell-free pure enzyme wells; AID 493087; actives 0.073% (n = 340,000);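 active means activation above the mean of all tested compounds plus 3 SD, set per screening campaign, cut at about 17% in these data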
LANA-H2B inh = blocks KSHV LANA binding to histone H2A/H2B; Q9QR71; cell-free LANA-H2A/H2B peptide, fluorescence polarization; inhibition, % (test concentration not listed); actives 0.6% (n = 320,000); in the data active means inhibition mostly above about 10%, no sharp cut-off; inactive means mostly below about 6.7%
IDE cell inh = inhibitors of human insulin-degrading enzyme in cells; HEK cells, FAbetaB cleavage, fluorescence polarization; inhibition, % at 5.59 µM; actives 0.41% (n = 320,000);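 active means percent inhibition above the average of all tested compounds plus 3 SD, set per screening campaign, cut at about 16% in these data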;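 further: IDE supplied by intact live HEK cells; FP after avidin binding of uncleaved biotin substrate so inhibition keeps polarization high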
HDAC3 inhib = blocks human histone deacetylase 3. AID 2718. O15379. recombinant HDAC3, fluorogenic peptide/trypsin coupled, fluorescence. actives 0.15% (n = 320,000). inhibition, % at 8.3 µM; in the data active means inhibition above about 26%, passing the limit was not always enough
Yeast Mot1 SUMO = inhibits SUMO pathway, affecting Mot1-301 yeast growth | 2,300 tested, under 10 active | S. cerevisiae Mot1-301 galactose growth, ATP luminescence, 24 h; -100 = growth of slx-deleted rescue strain | growth activity, percent, % at 42 µM | shares compounds with Mot1-301 SUMO | AID 493004;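 active means Signal drops as the depositor expects, and the fitted half-maximal dose is no more than ten times the top valid tested dose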;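 further: more negative values mean stronger growth rescue toward the control strain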
Large screens that a line does not name were inactive (follow-up assays come after a bar, where shown).

O=C(OCc1nnc(-c2ccccc2)o1)c1ccc(Br)o1	none
COc1ccc(NC(=O)CSc2nccc(C)n2)cc1	Mot1-301 SUMO active | Yeast Mot1 SUMO inactive
Cc1ccc(NS(=O)(=O)c2c(C)[nH]c(C)c2C(=O)N2CCCCC2)c(Cl)c1	Mot1-301 SUMO 477 | Yeast Mot1 SUMO inactive
CC(C(=O)Nc1ccccn1)N1C(=O)c2ccccc2S1(=O)=O (stereo not given)	none
Cn1cc(C[C@H](NC(=O)OC(C)(C)C)C(=O)N[C@H](CO)Cc2ccccc2)c2ccccc21	none
COC(=O)c1ccc(Cn2cc(Cl)cn2)cc1	Mot1-301 SUMO 652.1 | Yeast Mot1 SUMO inactive
CC1(C)C(=O)Nc2ccccc2N1C(=O)CN1C(=O)c2ccccc2C1=O	none
O=C1N=c2ccccc2=C1c1sc(=O)[nH]c1O	none (no result: IDE act)
O=C(O)c1cc(NN=Nc2cccc([N+](=O)[O-])c2)cc([N+](=O)[O-])c1	none
COc1cccc(-n2nnc3c(=O)n(CC(=O)N4CCCc5ccccc54)cnc32)c1	Mot1-301 SUMO active | Yeast Mot1 SUMO inactive
COc1ccc(OC)c(C2C3CN(C(C)C)CC=C3C(C#N)=C(N)C2(C#N)C#N)c1 (stereo not given)	none
O=C(Nc1cnn(Cc2ccc(Cl)cc2)c1)c1ccc([N+](=O)[O-])cc1	Mot1-301 SUMO 390.2 | Yeast Mot1 SUMO inactive
CC1CCN(CCCCOc2ccc(F)cc2)CC1	Mot1-301 SUMO 547.5 | Yeast Mot1 SUMO inactive
CC1CC(=O)NN=C1c1ccc(N(C)C)c([N+](=O)[O-])c1 (stereo not given)	none
O=C(/C=C/c1ccc(Cl)cc1)NCc1ccncc1	Mot1-301 SUMO 566 | Yeast Mot1 SUMO inactive
c1ccc(N2CCN(C3CCSC3)CC2)cc1 (stereo not given)	Mot1-301 SUMO 817 | Yeast Mot1 SUMO inactive
COc1ccc(NS(=O)(=O)c2cccc(C(=O)N/N=C(\C)c3cccnc3)c2)cc1	none (no result: Mot1-301 SUMO, LANA-H2B inh, IDE cell inh, HDAC3 inhib)
Cc1sc2nc(SCC(=O)NCCOCCO)n(C)c(=O)c2c1C	Mot1-301 SUMO 983 | Yeast Mot1 SUMO inactive
O=C(Nc1ccc2c(c1)oc1ccccc12)C1CC1	Mot1-301 SUMO active | Yeast Mot1 SUMO inactive
COCCn1c(C)cc(C(=O)CN2C(=O)NC3(CCCCCCC3)C2=O)c1C	Mot1-301 SUMO 667.4 | Yeast Mot1 SUMO inactive
O=C(Cc1ccccc1)Nc1ncccn1	none
Cc1c(Cl)cccc1NC(=S)NCCCN(C)C	Mot1-301 SUMO 392.6 (no result: HDAC3 inhib) | Yeast Mot1 SUMO inactive
CCc1cc2c(NCCO)ncnc2s1	Mot1-301 SUMO active | Yeast Mot1 SUMO inactive
CCOc1ccc(NC(=O)CSc2nnc(Cc3csc(C)n3)o2)cc1	Mot1-301 SUMO 777 | Yeast Mot1 SUMO inactive
Cc1noc(C)c1Cc1ccc(O)cc1	Mot1-301 SUMO 472.1 | Yeast Mot1 SUMO inactive
CN(Cc1ccccc1)C(=O)CCC1CCN(S(C)(=O)=O)CC1	none
O=C(CSc1nnc(-c2cccc(Br)c2)o1)N1CCNC1=O	none
CCCn1c(=N)c(C(=O)NC2CCCC2)cc2c(=O)n3cccc(C)c3nc21	none
C/C(CC(=O)Nc1cccc(Cl)c1Cl)=N\NC(=O)c1ccccc1C	Mot1-301 SUMO 452 | Yeast Mot1 SUMO inactive
CCC(C)c1ccc(S(=O)(=O)N2CCN(C(=O)COc3ccc4c(C)cc(=O)oc4c3)CC2)cc1 (stereo not given)	Mot1-301 SUMO 524 | Yeast Mot1 SUMO inactive
S=C(NCCc1ccccc1)Nc1ccccc1Cl	Mot1-301 SUMO 529.9 | Yeast Mot1 SUMO inactive
C[C@H]1CN=C(Nc2ccccc2)N1CCC1CCCC1	Mot1-301 SUMO 921 | Yeast Mot1 SUMO inactive
COC(=O)c1sc(NC(=O)c2ccc(Cn3cc(Cl)cn3)o2)c(C#N)c1C	Mot1-301 SUMO active | Yeast Mot1 SUMO inactive
CC1CC(C)(C)N(C(=O)CN2C(=O)CCC2=O)c2ccccc21 (stereo not given)	Mot1-301 SUMO 370.6 | Yeast Mot1 SUMO inactive
COc1cccc(NC(=O)Nc2cc(C(=O)NC(C)C)ccc2N2CC3CC(C2)c2cccc(=O)n2C3)c1 (stereo not given)	Mot1-301 SUMO 401.9 | Yeast Mot1 SUMO inactive
Cc1cc(NS(=O)(=O)c2ccc(NC(=S)NC(=O)/C=C/c3ccccc3)cc2)no1	none
COc1cc(/C=C/CNC[C@H]2O[C@@H](n3ccc(=O)[nH]c3=O)[C@H](O)[C@@H]2O)ccc1O	none (no result: Mot1-301 SUMO, LANA-H2B inh, IDE cell inh, HDAC3 inhib)
CC(C)c1ccc(-c2cc(C(=O)N3CCOCC3)c3cc(Br)ccc3n2)cc1	Mot1-301 SUMO 614 (no result: HDAC3 inhib) | Yeast Mot1 SUMO inactive
CN(Cc1cccnc1)Cc1cn[nH]c1-c1ccc(-c2ccccc2)cc1	Mot1-301 SUMO 791 (no result: HDAC3 inhib) | Yeast Mot1 SUMO inactive
CCCNc1nc2ccccc2c(=O)[nH]1	Mot1-301 SUMO 543 | Yeast Mot1 SUMO inactive
COc1cc(S(=O)(=O)NC2CCCC2)c(OC)cc1C	Mot1-301 SUMO 435.0 (no result: HDAC3 inhib) | Yeast Mot1 SUMO inactive
COc1cc(C(=O)COC(=O)c2cccs2)cc(OC)c1OC	none
Cc1nc2ccc(S(=O)(=O)NC(CC(C)C)C(=O)O)cc2s1 (stereo not given)	Mot1-301 SUMO active | Yeast Mot1 SUMO inactive
COc1ccc(C(=O)NCCS(=O)(=O)N2CCCC2)cc1	none
O=C(NCCc1cnccn1)C1CCC(=O)N(Cc2ccc(Cl)cc2)C1 (stereo not given)	Mot1-301 SUMO 523 | Yeast Mot1 SUMO inactive
CCOc1ccc(-c2nnc(SCC(=O)N3CCCC3)o2)cc1	Mot1-301 SUMO 713 | Yeast Mot1 SUMO inactive
CC(=O)Nc1c(Cl)c(Cl)c2c(c1Cl)Cc1cc(Cl)ccc1-2	none (no result: Mot1-301 SUMO, LANA-H2B inh, IDE cell inh, HDAC3 inhib)
Cc1cccc2nc3ccccc3cc12	Mot1-301 SUMO 576.4 | Yeast Mot1 SUMO inactive
OCCN1CN=C(Nc2nc3ccccc3o2)NC1	Mot1-301 SUMO active | Yeast Mot1 SUMO inactive
O=[N+]([O-])c1cccc(S(=O)(=O)N2CCN(S(=O)(=O)N3CCCCCC3)CC2)c1	none
CCOC(=O)c1oc2ccccc2c1COC(=O)CNC(=O)c1cccc(C)c1	Mot1-301 SUMO 984 | Yeast Mot1 SUMO inactive
COc1ccc2c(c1)C1NC(=S)NC(C)(O2)C1C(=O)Nc1ccc(Cl)cc1 (stereo not given)	none
CCS(=O)(=O)N1CCC(C(=O)N2CCc3ccccc3C2)CC1	Mot1-301 SUMO 363.5 | Yeast Mot1 SUMO inactive
COc1ccc(-c2ccc(-c3cc(=O)oc4c(C(C)C)ccc(C)c34)cc2)cc1	none (no result: Mot1-301 SUMO, LANA-H2B inh, IDE cell inh, HDAC3 inhib)
CCOc1ccc(C(=O)Nc2ccc(N3CCN(C)CC3)cc2)cc1[N+](=O)[O-]	Mot1-301 SUMO 690.5 | Yeast Mot1 SUMO inactive
CC(C)(C)N=C1NN=C(c2cc3ccccc3o2)CS1	none
CCOC(=O)C1=C(C)Nc2ncnn2C1/C=C/c1ccccc1 (stereo not given)	Mot1-301 SUMO 613 | Yeast Mot1 SUMO inactive
CSc1ncccc1C(=O)NC1CCCc2c1cnn2-c1ccc(C)c(C)c1 (stereo not given)	Mot1-301 SUMO 458 (no result: HDAC3 inhib) | Yeast Mot1 SUMO inactive
Cc1ccc(-c2nnc(SCc3nc4ccccc4[nH]3)n2Cc2ccco2)cc1	none
COc1ccc(NS(=O)(=O)c2ccc(C)c(C(=O)N3CCC3)c2)cc1	none
N#Cc1cc([N+](=O)[O-])cnc1NCC(O)CO (stereo not given)	Mot1-301 SUMO 493.8 | Yeast Mot1 SUMO inactive

Screens: PubChem BioAssay, several laboratories
